In PubChem BioAssay AID1159580 (chemical genetic matrix, 2015):
Where “and” joins values, the source holds several entries; their conditions need not be identical. Identical values can stand only once. Out of some 5,500 compounds screened, about 2,000 (36%) were called active. Not shown: some 18% with an inconclusive outcome. Cut-off read from the data, not from the text of the source: active = normalized growth mostly below about 0.91 (no sharp cut-off); inconclusive = no clear call, values can overlap the other calls; inactive = mostly above about 0.92. This is one part of the list.

Experiment: chemical genetic growth profiling, strain panel (AID 1159580);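 note: tested at 20 µM; growth read once vehicle control cultures reached saturation at 30 °C; 1 = growth at the plate median or of vehicle wells; lower values mean less growth of the strain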
Conditions: S. cerevisiae deletion strains, growth OD

Measured: normalized growth

CC(=O)S[C@@H]1CC2=CC(=O)CC[C@]2(C)[C@H]2CC[C@@]3(C)[C@@H](CC[C@@]34CCC(=O)O4)C12 (some centres undefined)
inactive: locus YAL013W, strain DEP1, active compounds read low 1 | locus YAL021C, strain ccr4, active compounds read low 1.01 | locus YAL026C, strain drs2, active compounds read low 1.01 | locus YAL030W, strain snc1, active compounds read low 1.01 | locus YBL061C, strain skt5, active compounds read low 1.02 | locus YBR009C, strain hhf1, active compounds read low 0.98 | locus YBR021W, strain FUR4, active compounds read low 0.992 | locus YBR023C, strain chs3, active compounds read low 1.01 | locus YBR171W, strain sec66, active compounds read low 1.03 | locus YBR229C, strain ROT2, active compounds read low 0.997 | locus YBR231C, strain swc5, active compounds read low 1.04 | locus YBR279W, strain paf1, active compounds read low 1.01 | locus YCL011C, strain gbp2, active compounds read low 0.984 | locus YCL016C, strain dcc1, active compounds read low 0.993 | locus YCL029C, strain bik1, active compounds read low 1.03 | locus YCL061C, strain MRC1, active compounds read low 1.04 | locus YCL069W, strain vba3, active compounds read low 1.01 | locus YCR088W, strain abp1, active compounds read low 1.01 | locus YDL005C, strain med2, active compounds read low 1.01 | locus YDL035C, strain GPR1, active compounds read low 1.01 | locus YDL040C, strain nat1, active compounds read low 1.01 | locus YDL074C, strain BRE1, active compounds read low 1.01 | locus YDL101C, strain DUN1, active compounds read low 1.01 | locus YDL134C, strain PPH21, active compounds read low 1.01 | locus YDL185W, strain tfp1, active compounds read low 1.01 | locus YDL192W, strain arf1, active compounds read low 1.03 | locus YDR001C, strain nth1, active compounds read low 1 | locus YDR069C, strain doa4, active compounds read low 1.03 | locus YDR101C, strain arx1, active compounds read low 1.03 | locus YDR137W, strain rgp1, active compounds read low 1 | locus YDR150W, strain NUM1, active compounds read low 1 | locus YDR159W, strain sac3, active compounds read low 0.972 | locus YDR162C, strain NBP2, active compounds read low 1 | locus YDR195W, strain ref2 1.05 | locus YDR297W, strain sur2, active compounds read low 1.02 | locus YDR318W, strain mcm21, active compounds read low 1.02 | locus YDR334W, strain swr1, active compounds read low 1 | locus YDR335W, strain msn5, active compounds read low 1.02 | locus YDR388W, active compounds read low 1.03 | locus YDR392W, strain spt3, active compounds read low 0.951 | locus YDR502C, strain sam2, active compounds read low 1.02 | locus YEL003W, strain gim4, active compounds read low 1.01 | locus YEL037C, strain rad23, active compounds read low 1.01 | locus YEL061C, strain CIN8 (second series), active compounds read low 1.01 | locus YEL061C, strain CIN8, active compounds read low 0.963 | locus YER015W, strain faa2, active compounds read low 1.02 | locus YER016W, strain bim1, active compounds read low 1 | locus YER110C, active compounds read low 1.03 | locus YER111C, strain swi4, active compounds read low 1.01 | locus YER155C, strain BEM2 (second series), active compounds read low 1.07 | locus YER155C, strain BEM2, active compounds read low 1.01 | locus YER167W, strain BCK2, active compounds read low 1.01 | locus YFR010W, strain ubp6, active compounds read low 1.02 | locus YGL078C, strain dbp3, active compounds read low 1.03 | locus YGL086W, strain mad1, active compounds read low 0.998 | locus YGL167C, strain pmr1, active compounds read low 1.03 | locus YGL173C, strain kem1, active compounds read low 1.02 | locus YGL227W, strain vid30, active compounds read low 0.997 | locus YGL240W, strain doc1, active compounds read low 1.05 | locus YGL248W, strain PDE1, active compounds read low 1.01 | locus YGL253W, strain hxk2, active compounds read low 0.97 | locus YGR078C, strain PAC10, active compounds read low 0.984 | locus YGR135W, strain pre9, active compounds read low 1.02 | locus YGR252W, strain gcn5, active compounds read low 1 | locus YHR013C, strain ard1, active compounds read low 1.01 | locus YHR027C, strain rpn1, active compounds read low 1.01 | locus YHR030C, strain SLT2, active compounds read low 0.996 and 1.06 | locus YHR079C, strain IRE1 (second series), active compounds read low 1.03 | locus YHR079C, strain IRE1, active compounds read low 1.08 | locus YHR094C, strain hxt1, active compounds read low 1.03 | locus YHR129C, strain ARP1, active compounds read low 1 | locus YHR142W, strain chs7, active compounds read low 1 | locus YHR200W, strain rpn10, active compounds read low 1.02 | locus YIL066C, strain RNR3, active compounds read low 1 | locus YIL073C, strain SPO22, active compounds read low 1.05 | locus YIL125W, strain kgd1, active compounds read low 1.02 | locus YIR030C, strain dcg1, active compounds read low 1.02 | locus YJL092W, strain hpr5, active compounds read low 1.01 | locus YJL095W, strain BCK1 (second series), active compounds read low 0.996 | locus YJL095W, strain BCK1, active compounds read low 1 and 1.02 | locus YJL115W, strain asf1, active compounds read low 1.02 | locus YJL129C, strain trk1, active compounds read low 1.02 | locus YJL134W, strain LCB3, active compounds read low 1 | locus YJL154C, strain vps35, active compounds read low 1.02 | locus YJL164C, strain tpk1, active compounds read low 0.983 | locus YJL166W, strain qcr8, active compounds read low 1.04 | locus YJL168C, strain set2, active compounds read low 1.02 | locus YJL187C, strain SWE1 (second series), active compounds read low 1 | locus YJL187C, strain SWE1, active compounds read low 1.02
